Shown are actives, neighbours in structure and some others; about 0.81% of the full set was active somewhere.
TRPML1 blocker: human mucolipin-1 channel inhibition; TRPML1-inducible cells, Ca2+ dye fluorescence, FDSS; stronger effect = lower value; inhibition of EC80 agonist-evoked calcium signal; activity change, negative = inhibition, % (concentration not given with the values); hit rate 0.02% among 390,000; AID 624415; in the data active means activity change below about -50%; inconclusive means between about -30% and that limit;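 further: stimulus is agonist 54-4 at its EC80 concentration; on the % scale 0 is the no-effect control and ±100 the full control effect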
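TRPML1-DL cells, Tet-induced overnight (~16 h, 37 °C) at 1,500 cells/well, were loaded with Ca8 no-wash dye plus quencher for 45-90 min at room temperature. Compounds were pinned during FDSS kinetic reading; agonist 54-4 at EC80 (4 uM final) then added.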
TRHR ag: activates the human TRH receptor. AID 493084. TRHR cells, calcium flux fluo-8, FDSS agonist mode. hit rate 0.18% among 360,000. activation, % at 2 µM; in the data active means activation above about 30%; further: 0% is about no effect
Target sequence (P34981 whole entry, looked up): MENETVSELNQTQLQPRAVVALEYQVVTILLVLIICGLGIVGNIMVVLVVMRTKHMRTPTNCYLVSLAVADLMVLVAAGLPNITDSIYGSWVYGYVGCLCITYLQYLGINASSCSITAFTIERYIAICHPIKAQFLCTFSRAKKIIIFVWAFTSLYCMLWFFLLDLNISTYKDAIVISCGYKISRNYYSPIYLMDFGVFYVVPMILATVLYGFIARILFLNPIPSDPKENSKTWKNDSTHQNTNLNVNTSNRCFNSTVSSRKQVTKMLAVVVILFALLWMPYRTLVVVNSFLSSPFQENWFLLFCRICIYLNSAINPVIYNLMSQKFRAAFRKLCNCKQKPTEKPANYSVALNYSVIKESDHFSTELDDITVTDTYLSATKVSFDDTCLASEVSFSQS
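TRHR-expressing cells loaded with fluo-8 calcium dye; 23 nL library compound pin-transferred, kinetic FDSS fluorescence (Ex 480/Em 530) recorded about 180 s for agonist-induced calcium release, before a 10 nM TRH EC20 addition for potentiator mode.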
TRPML1 agonist: human mucolipin-1 channel agonism. Q9GZU1. TRPML1-expressing cells, Ca2+ dye fluorescence, FDSS. activation, % (no concentration beside the values). hit rate 0.12% among 410,000; in the data active means activation above about 50%; inconclusive means mostly about 30% to 49%; further: 0% is about no effect
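Kinetic FDSS Ca2+ read in Tet-induced TRPML1-DL cells (ABD Ca8 dye plus quencher, 45-90 min RT loading): baseline, then compound, then 110 s agonist window; EC80 agonist 54-4 at 4uM final added afterwards for a 110 s antagonist window.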
TRHR PAM: allosteric enhancers of human TRH receptor; TRHR cells, fluo-8 calcium fluorescence, EC20 TRH enhancement; enhancement, % at 2 µM; hit rate 0.66% among 360,000; AID 493056; in the data active means enhancement above about 30%; further: 0% is about no effect
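Enhancer read-out: after compound pinning and an initial kinetic agonist-mode read, an EC20 of TRH (10 nM final) was injected and fluo-8 calcium signal (Ex 480/Em 530) followed at 1 s/cycle for 100 cycles in TRHR-expressing cells.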
* hit, by the source's call; ! = not confirmed by another sample.

COc1cc(NC(=O)CCNS(=O)(=O)c2ccc3c(c2)CCN3C(=O)C2CC2)cc(OC)c1 was read as TRPML1 blocker 13.3, TRHR ag 0.2, TRPML1 agonist -0.1 and TRHR PAM 45.5*.
Screening COc1ccc2nc(SCC(=O)N(C)CC(=O)Nc3ccc(F)cc3)[nH]c2c1 returned TRPML1 blocker 12.3, TRHR ag -0.3, TRPML1 agonist 1.1 and TRHR PAM 36.1*.
CCOc1ccc(C(=O)Nc2c(C(=O)c3ccc(OC)cc3)oc3ccccc23)cc1 was read as TRPML1 blocker 21.0, TRHR ag -0.5, TRPML1 agonist 1.5 and TRHR PAM -1.9.
Screening N/C(COc1ccccc1)=N\NS(=O)(=O)c1ccccc1 returned TRPML1 blocker -2.8, TRHR ag -0.1, TRPML1 agonist -0.3 and TRHR PAM 31.0*.
For Nc1ccc(Sc2cnn(-c3ccccc3)c(=O)c2Cl)cc1 the results were TRPML1 blocker -2.0, TRHR ag -2.2, TRPML1 agonist 0.5 and TRHR PAM 36.5*.
Screening COc1ccc(C(=O)/C=C2\Sc3ccccc3N2C)cc1 returned TRPML1 blocker -26.0, TRHR ag -0.9, TRPML1 agonist 0.5 and TRHR PAM -0.2.
COc1ccc(CNC(=O)c2ccc3c(c2)NC(=O)C(C)S3)cc1 (stereo not given) was read as TRPML1 blocker -17.1, TRHR ag 0.0, TRPML1 agonist 0.3 and TRHR PAM 36.1*.
`O=C(O)C#CC(=O)O` gave TRPML1 agonist -0.4.
Screening CC(OC(=O)c1ccccc1OCC(=O)Nc1ccc(Br)cc1)C(=O)NC1CCCC1 (stereo not given) returned TRPML1 agonist -0.2.
`c1ccc(CCCCN2CCN=C2Nc2ccccc2)cc1` gave TRPML1 blocker 48.0, TRHR ag 0.2, TRPML1 agonist 0.0 and TRHR PAM 31.7*.
CCn1ccnc1CN1CCN(CC=C(C)C)C(CCO)C1 (stereo not given) was read as TRPML1 blocker 4.5, TRHR ag 0.0, TRPML1 agonist -0.5 and TRHR PAM 31.3*.
`Nc1nnc(SCC(=O)Nc2ccc(Cl)c(C(=O)O)c2)s1` gave TRPML1 blocker 14.7, TRHR ag 0.4, TRPML1 agonist 0.5 and TRHR PAM 4.4.
Screening COc1ccc(-c2ccc(=O)n(Cc3ccccc3)n2)cc1 returned TRHR ag 0.0 and TRHR PAM -0.5.
Screening O=C(O)c1cc(-c2ccc3c(c2)OCO3)nc2ccc(Cl)cc12 returned TRPML1 blocker 1.2, TRHR ag -0.3, TRPML1 agonist -0.3 and TRHR PAM 33.5*.
C/C(=N\NC(=O)c1nn(C)c(C)c1Br)c1ccc(NC(=O)c2ccoc2C)cc1 was read as TRPML1 blocker -1.3, TRHR ag -0.9, TRPML1 agonist -0.6 and TRHR PAM 30.9*.
`O=C(CNC(=O)c1ccc(C(F)(F)F)cc1)OC(C(=O)Nc1cc(C(F)(F)F)ccc1Cl)c1ccccc1` (stereo not given) gave TRHR ag 1.9 and TRHR PAM -3.5.
`CCn1c(SCC(=O)N(C)CC(=O)Nc2ccc(OC)cc2)nnc1-c1ccco1` gave TRPML1 blocker -10.8, TRHR ag -0.6, TRPML1 agonist 0.8 and TRHR PAM 37.6*.
For NC(=O)c1c(NC(=O)C2COc3ccccc3O2)sc2c1CCN(Cc1ccccc1)C2 (stereo not given) the results were TRPML1 blocker 1.9, TRHR ag 37.8*, TRPML1 agonist 1.2 and TRHR PAM 0.7.
Screening Cc1ccc(Cn2c(=O)n(Cc3ccccc3)c(=O)c3oc4ccccc4c32)cc1 returned TRPML1 blocker 8.1, TRHR ag -0.4, TRPML1 agonist 0.3 and TRHR PAM 35.7*.
Screening Cc1ccc(OCCn2nc3ccccc3n2)c(C)c1 returned TRPML1 blocker 63.6, TRHR ag 0.7, TRPML1 agonist 5.8 and TRHR PAM 39.4*.
`COc1ccc(C2(c3ccc(OC)cc3)NC(=O)N(CC(=O)Nc3ccccc3C(F)(F)F)C2=O)cc1` gave TRPML1 blocker -0.9, TRHR ag 1.2, TRPML1 agonist -0.5 and TRHR PAM -12.5.
`N#CN/C(=N\S(=O)(=O)c1ccccc1)c1ccccc1` gave TRPML1 blocker -0.5, TRHR ag 1.2, TRPML1 agonist -0.6 and TRHR PAM 36.8*.
Screening Cc1ccc2[nH]c(=O)c(CN(Cc3ccccc3)Cc3nnnn3Cc3ccccc3)cc2c1 returned TRPML1 agonist -0.4.
For N#Cc1cccc(NC(=O)c2ccc3c(c2)N(Cc2cccc(Cl)c2)C(=O)c2ccccc2S3(=O)=O)c1 the results were TRPML1 blocker -16.6, TRHR ag 2.2, TRPML1 agonist 2.7 and TRHR PAM 31.0*.
Screening O=C(O)Cc1nnc(-c2cc3ccccc3[nH]2)s1 returned TRHR ag 1.0 and TRHR PAM 1.3.
Screening CC(=O)Nc1ccc(/C=C/c2nc3ccccc3s2)cc1 returned TRPML1 agonist 3.7.
`Cc1ccc2[nH]cc(C(O)c3c[nH]c4ccc(C)cc34)c2c1` gave TRPML1 agonist -0.2.
For CCOC(=O)N1CCN(S(=O)(=O)/C=C/c2ccccc2)CC1 the results were TRPML1 blocker 7.5, TRHR ag -0.4, TRPML1 agonist 0.0 and TRHR PAM -3.5.
`CCN(CC)c1ccc2cc(C(=O)NCc3ccc(F)cc3)c(=N)oc2c1` gave TRHR ag 34.0* and TRHR PAM -1.5.
Screening CN1CCc2c(sc(NC(=O)c3ccc(S(=O)(=O)N4CCc5ccccc54)cc3)c2C(N)=O)C1 returned TRHR ag 7.3 and TRHR PAM 12.2.
`c1ccc(-c2cnn3c(-c4ccccc4)c(-c4ccccc4)nc3n2)cc1` gave TRPML1 blocker -25.3, TRHR ag 173.5*, TRPML1 agonist 79.0* and TRHR PAM 23.0.
`CS(=O)(=O)N(CC(=O)N1CCN(c2ccc(F)cc2)CC1)c1ccc(F)c(Cl)c1` gave TRPML1 blocker 30.4, TRHR ag 0.3, TRPML1 agonist 0.4 and TRHR PAM 39.3*.
For CCCn1c(=O)c(C(=O)NNC(=O)c2ccccc2Cl)c(O)c2ccccc21 the results were TRPML1 blocker 9.2, TRHR ag 30.1*, TRPML1 agonist inconclusive and TRHR PAM -2.1.
COc1cc2c(NC3CCN(C)CC3)nc(N3CCCN(C)CC3)nc2cc1OCCCC(C)C was read as TRPML1 agonist -0.6.
For COc1ccc(N)c2c1C(=O)c1ccccc1C2=O the results were TRPML1 blocker -7.7, TRHR ag -1.0, TRPML1 agonist 1.5 and TRHR PAM 5.5.
`CCOC(=O)c1c(C)c(C(=O)NCc2cccs2)c(C)n1C` gave TRPML1 blocker -56.7*, TRHR ag -0.5, TRPML1 agonist 0.4 and TRHR PAM 3.0.

Screens as filed in PubChem.
